Screening results deposited in PubChem by Broad Institute.
These entries were drawn from the full list.
aSyn 5UTR act = Activators working through SNCA 5'UTR binding (MLPCN); AID 1814; alpha-synuclein 5'UTR reporter, activators screen; actives 7.1% (n = 300,000); activity score, % (tested at 7.5 µM), hits read low; in the data active = activity score below about -60%
Each line names hits and unclear results; the compound was inactive in the other large screens.

Clc1cccc(/C=N/Nc2ncnc3ccccc23)c1	aSyn 5UTR act -197.9
COc1ccc(/C=C/C(=O)c2cc(Cl)ccc2O)c(OC)c1	aSyn 5UTR act -80
COc1ccc(CCNC(=O)Nc2ccccc2[N+](=O)[O-])cc1	aSyn 5UTR act -130
COc1cccc(/C=N/Nc2cc(Cl)nc(C)n2)c1O	aSyn 5UTR act -100.1
CC(=O)c1ccc(N=Nc2ccc(C)cc2)cc1	none
CCc1ccc2nc3sc(C(=O)O)cc3cc2c1	aSyn 5UTR act -81
Cc1c(C(=O)Nc2ccc(N3CCOCC3)cc2)oc2ccccc12	aSyn 5UTR act -166.2
O=C(O)COc1ccc(-c2nccc(-c3ccccn3)n2)cc1	none
O=C(CCl)c1ccc2c(c1)CCN2C(=O)C1CC1	aSyn 5UTR act -94.3
COc1cc(NC(=O)c2cc(-c3ccccc3Cl)on2)cc(OC)c1OC	aSyn 5UTR act -75.8
COc1ccc(-c2ccc(/C=C3/C(=N)N4C=CSC4=NC3=O)o2)c([N+](=O)[O-])c1	aSyn 5UTR act -116
O=C(Nc1ccncc1)c1ccc(-c2ccccc2)cc1	aSyn 5UTR act -127
O=C(Oc1ccc(-c2cnc3ccccc3n2)cc1)c1ccc(Br)o1	aSyn 5UTR act -117
O=C(Nc1cc(Cl)ccc1Cl)c1noc2c1CCCC2	aSyn 5UTR act -67
COc1ccc(NC(=O)C2Cc3ccccc3O/C2=N\O)cc1 (stereo not drawn)	aSyn 5UTR act -82.3
O=C(CC(=O)c1ccccc1)Nc1cccnc1Cl	aSyn 5UTR act -119.4
COc1cccc(-c2nc3ccc(C(=O)NC(C)Cc4cccnc4)cc3o2)c1 (stereo not drawn)	aSyn 5UTR act -129.7
Clc1nc(CN2CCCCC2)nc2sc3c(c12)CCCC3	aSyn 5UTR act -67.7
c1ccc(CCNc2nc(-c3ccncc3)cs2)cc1	aSyn 5UTR act -114.3
C=CCOc1ccc(/C=C/C(C)=N\O)cc1	aSyn 5UTR act -110
O=C1C2CC=C(Cl)CC2C(=O)N1CCc1ccccc1 (stereo not drawn)	aSyn 5UTR act -69
Cc1nc2ccccc2c(=O)n1NC(=O)/C=C/c1ccccc1Cl	aSyn 5UTR act -138
CCCCCCCCOC(=O)c1c(CSC(=N)N)n(C)c2cc(Br)c(OC(C)=O)cc12	none
COc1ccc(OCC(=O)Nc2ccccc2Cl)cc1	aSyn 5UTR act -110.6
Cc1[nH]c2ccccc2c1N=Nc1cccc(C(=O)O)c1	aSyn 5UTR act -96
Cc1ccc2[nH]c3c(NCc4ccccc4)ncnc3c2c1	aSyn 5UTR act -94.8
CN(C(=O)COC(=O)/C=C/c1ccccc1[N+](=O)[O-])c1ccccc1	aSyn 5UTR act -68.7
CCOC(=O)C1(Cc2cccc(Cl)c2)CCCN(C(=O)CN2C(=O)CSC2=O)C1 (stereo not drawn)	aSyn 5UTR act -75
O=C(Nc1ncccc1O)c1ccc(S(=O)(=O)Nc2ccccc2)cc1	aSyn 5UTR act active
Cc1ccc(OCc2ccc(C(=O)Nc3nccs3)o2)cc1	aSyn 5UTR act -88.3
O=C(COc1ccc(Br)cc1Cl)NC(=O)Nc1ccc2c(c1)OCCO2	aSyn 5UTR act -72
Fc1ccc2nc(Nc3nc4cc5c(cc4s3)OCCO5)sc2c1	aSyn 5UTR act -127.5
Cc1ccccc1NC1=C(Cl)C(=O)N(C2CCCCC2)C1=O	aSyn 5UTR act -133
CCOC(=O)c1cnn(-c2ccc(C)cc2)c1N	aSyn 5UTR act -100.2
CCCCn1cnc2sc(-c3ccccc3)cc2c1=O	aSyn 5UTR act -212.7
CC(=O)c1ccc(OCc2cc(C(=O)N(C)Cc3ccccn3)no2)cc1	aSyn 5UTR act -65
CSC(=CC(=O)c1ccccc1)SC	aSyn 5UTR act -77.1
CC1CCCCN1C(=O)CSc1nnc(-c2ccco2)o1 (stereo not drawn)	aSyn 5UTR act -135.7
O=c1c2c3c(sc2nc2n1N=C(c1cccs1)CS2)CCCC3	aSyn 5UTR act -166
Cc1ccc(Nc2cc(C)nc(-c3ccccc3)n2)cc1	aSyn 5UTR act -124
CCC(=O)Nc1ccc2oc(-c3cccnc3)nc2c1	aSyn 5UTR act -100.8
CCn1c(SCc2nc3ccccc3[nH]2)nnc1-c1cnccn1	aSyn 5UTR act -89.7
COc1ccc(-c2cc(C(=O)Nc3ccc(C)c(C)c3)no2)cc1	aSyn 5UTR act -124
CCOc1ccccc1NC(=O)c1ccc2ccccc2c1	aSyn 5UTR act -80.7
Cc1cccc(C)c1NC(=S)N=Nc1c(O)n(C)c2ccc(S(=O)(=O)N3CCOCC3)cc12	none
CCN1CCN(C(=O)c2cc3c(s2)-c2c(C)cccc2OC3)CC1	aSyn 5UTR act -141
O=C(N/N=C/c1sc(N2CCOCC2)nc1-c1ccccc1)c1cccc(S(=O)(=O)N2CCCC2)c1	none
CCCCCc1nnc(NC(=O)C2=COCCO2)s1	aSyn 5UTR act -110
N#C/C(=C\c1ccc([N+](=O)[O-])cc1)c1ccccn1	aSyn 5UTR act -121
CCCCNC(=O)C1CC(c2cccc(F)c2)=NO1 (stereo not drawn)	aSyn 5UTR act -94
COCc1nc(-c2ccc(-c3ccc(C)cc3)nc2OC)no1	aSyn 5UTR act -190.1
COc1ccc(-c2n(CC(=O)OC3CC(C)CCC3C(C)C)c3ccccc3[n+]2C)cc1 (stereo not drawn)	none
COc1ccc(C(=O)Nc2cc(Cl)cc(Cl)c2)c(OC)n1	aSyn 5UTR act -114
N#Cc1cn(-c2ccccc2)nc1-c1cc2ccccc2oc1=O	aSyn 5UTR act -63.2
O=C(NC(=S)Nc1nc(-c2ccccc2)cs1)c1ccco1	aSyn 5UTR act -77
Cn1cc(C(=O)N2CCc3ccccc32)cn1	aSyn 5UTR act -63
C/C(=N/NC(=O)c1ccco1)c1ccc(NC(=O)c2ccc(Br)o2)cc1	aSyn 5UTR act -82
CCOC(=O)CNC(=O)c1cc(-c2ccc3c(c2)OCCO3)oc1C	aSyn 5UTR act -99
